Assay outcomes: PubChem BioAssay, several laboratories
APP transl inh = APP translation inhibition; inhibition, % at 2 µM; hit rate 0.82% among 190,000; AID 1285; SH-SY5Y APP 5'UTR-luciferase reporter, luminescence;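 active = inhibition above a set limit, derived from the sample mean plus 3 SD, cut at about 45% in these data; inconclusive = one replicate passes the limit while the other fails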
BaF3 tox = counter-screen for JAK2V617F inhibitors: parental Ba/F3 viability inhibitors | CellTiter-Glo ATP luminescence | inhibition, % at 5.6 µM | hit rate 1.1% among 220,000;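 active = inhibition above a per-campaign cutoff, the mean inhibition of all tested compounds plus 3 SD, cut at about 27% in these data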
KLF5 inhibitor = suppresses KLF5 promoter-driven expression; AID 1700; DLD-1 KLF5 promoter-luciferase reporter, luminescence; hit rate 0.23% among 290,000; inhibition, % at 5 µM;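 active = inhibition above a per-plate limit of that plate's mean compound inhibition plus 3 SD, cut at about 60% in these data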;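 note: higher means less KLF5 promoter-driven luciferase light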
IEC-6 cytotox = IEC-6 cytotoxicity, counter-screen for KLF5 inhibitors; luminescence viability; inhibition, % at 5 µM; hit rate 0.78% among 290,000; in the data active = inhibition above about 22%
aSyn UTR inh = MLPCN primary screen, SNCA 5' untranslated region; alpha-synuclein 5'UTR reporter, inhibitor activity; inhibition, % (tested at 7.5 µM); hit rate 0.82% among 300,000; in the data active = inhibition above about 60%; inconclusive = no clear call, values can overlap the other calls;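 note: H4 neuroglioblastoma cells stably carrying SNCA 5'UTR luciferase fusion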
Ba/F3 V617F tox = loss of viability in JAK2V617F-driven Ba/F3 cells; Ba/F3 EpoR-JAK2V617F viability, ATP luminescence; inhibition, % at 5.6 µM; hit rate 1.1% among 220,000; AID 1446;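 active = inhibition above the campaign mean plus 3 SD over all tested compounds, cut at about 24% in these data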;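 note: cytokine-independent growth of Ba/F3 cells driven by EpoR plus mutant JAK2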
Each line names hits and unclear results; the compound was inactive in the other large screens. This is a sample that favours compounds with a hit; in the whole collection about 2.2% have one here.

CCCCCCCNC1=CC(=O)CC(c2ccccc2)C1 (configuration not stated)	BaF3 tox 36, Ba/F3 V617F tox 28
CN(C)S(=O)(=O)N(CC(=O)Nc1ccc(F)c(F)c1)c1ccccc1	APP transl inh 58.6
CCCCCCCCCCOC(=O)C[N+](C)(C)C/C=C(/C)Cl	BaF3 tox 59, Ba/F3 V617F tox 67
Cc1ccccc1C(=O)NCCn1cc(SCC(=O)NCC2CCCO2)c2ccccc21 (configuration not stated)	none (no result: APP transl inh, BaF3 tox, Ba/F3 V617F tox)
COc1cc(C(=O)NC(=S)N(CCc2ccccc2)CCc2ccccc2)cc(OC)c1OC	aSyn UTR inh 69.2
O=C(Nc1ccc(F)cc1F)c1cc2n(n1)C(C(F)(F)F)C1CCCCC1N2 (configuration not stated)	none
CCC1=[N+](C)c2cccc3cccc(c23)N1C	BaF3 tox 41, Ba/F3 V617F tox 37
CCOC(=O)c1ccccc1-c1csc(N)n1	BaF3 tox 53
O=C(C[n+]1cc(-c2ccc(Cl)cc2)n2c1CCCCC2)c1ccccc1	BaF3 tox 43.1, Ba/F3 V617F tox 27.8 (no result: APP transl inh)
CC(C)(C)C1CCc2c(sc(NC(=O)CSc3ncn[nH]3)c2C#N)C1 (configuration not stated)	none
C#CC[N+]1(CC#Cc2ccc(C)cc2)CCCCC1	BaF3 tox 66, Ba/F3 V617F tox 69
Nn1cnnc1N/N=C/c1cc(Br)cc(Br)c1O	IEC-6 cytotox 31
COc1cc(C)ccc1OCCOCCOc1ccc([N+](=O)[O-])cc1	none
Cc1oc2c(cc(NS(=O)(=O)c3ccc(F)cc3)c3ccccc32)c1C(=O)O	none (no result: APP transl inh, BaF3 tox, Ba/F3 V617F tox)
O=C(NCCCN1CCN(c2cccc(Cl)c2)CC1)c1ccc(N2CCCC2=O)cc1	APP transl inh 67.4
CS(=O)(=O)N1CCN(c2ccccc2NC(=O)CSc2ccc(Cl)cc2)CC1	none
Nc1nc(NC2CCCCC2)nc(NCCO)c1[N+](=O)[O-]	none (no result: APP transl inh, BaF3 tox, Ba/F3 V617F tox)
Cc1ccccc1C(=O)NCCNC(=O)c1cnccn1	none (no result: APP transl inh, BaF3 tox, Ba/F3 V617F tox)
Cc1ccc(-n2[nH]c(=O)c(-c3ccccn3)c2C)cc1	aSyn UTR inh 97
Cc1cc(N2CCN(Cc3cn(C)nc3-c3cccc(Cl)c3)CC2)cc(C)n1	APP transl inh 60.4, aSyn UTR inh 71.6
Cc1nc2ccc(-n3ccc(=O)cc3)cc2s1	none
Cc1ccc(-c2n[nH]c(=S)n2/N=C/c2sccc2C)cc1	none (no result: APP transl inh)
COc1cccc(C(=O)Cn2c(=N)n(C)c3ccccc32)c1	aSyn UTR inh 86
COc1ccc(C(=O)/C=C2/c3ccccc3CC(C)(C)N2C)cc1	APP transl inh 48
CCCCCCCOc1ccc(OC(=O)c2cccnc2)cc1	BaF3 tox 43.8, Ba/F3 V617F tox 57.8
COc1ccc(C2NC(c3ccc(OC)cc3)C(C)C(=O)C2C)cc1 (configuration not stated)	none (no result: APP transl inh, BaF3 tox, Ba/F3 V617F tox)
CCCNC(=O)c1ccc(-c2nc3ccccc3s2)s1	aSyn UTR inh 79.2
CN(C)Cc1ccccc1Sc1ccc(Br)cc1	none
COc1ccc(C(NC(=O)c2cccnc2)c2cc(Cl)c3cccnc3c2O)cc1OC (configuration not stated)	APP transl inh 74, aSyn UTR inh 76
Cc1c(C(C)C)c(=O)n(-c2ccc(S(=O)(=O)NCc3ccccc3)cc2)n1C	BaF3 tox 72, Ba/F3 V617F tox 42
Cc1ccc2ncnc(Nc3ccccc3)c2c1	none
CCCCC(=O)NC(c1ccc([N+](=O)[O-])cc1)c1c(O)ccc2ccccc12 (configuration not stated)	none
CCS(=O)(=O)c1ccc(OC)c(N=Nc2ccc(O)c3ncccc23)c1	APP transl inh 67, aSyn UTR inh 66
CCn1c2ccccc2c2cc(CNCc3ccc(OC)cc3OC)ccc21	aSyn UTR inh 63
COc1ccc(CSc2ccc(-c3nc4ccccn4c3NCc3ccccc3)cc2OC)cc1	none (no result: APP transl inh, BaF3 tox, KLF5 inhibitor, IEC-6 cytotox, Ba/F3 V617F tox)
CNc1ccc(S(=O)(=O)NC)cc1[N+](=O)[O-]	none
COc1ccc(CCNc2ncnc3sccc23)cc1OC	BaF3 tox 69, Ba/F3 V617F tox 64
Nc1c(C(=O)c2ccccc2)sc2nsc(SCCN3CCOCC3)c12	none (no result: APP transl inh)
O=Cc1cnc(N2CCN(Cc3ccccc3)CC2)s1	none
COc1ccc(S(=O)(=O)N(C)CC(=O)NCCc2ccccc2)cc1OC	none (no result: APP transl inh, BaF3 tox, Ba/F3 V617F tox)
Cc1nc2c(-c3ccc(F)cc3)c(C)nn2c(C)c1CCC(=O)Nc1ccccc1	none (no result: APP transl inh)
Clc1cccc(C[n+]2cc(-c3ccccc3)n3c2CCC3)c1	BaF3 tox 65, Ba/F3 V617F tox 65
[N-]=[N+]=NCCN1CCN(Cc2ccccc2)CCC1=O	none (no result: APP transl inh, BaF3 tox, Ba/F3 V617F tox)
O=C(NCc1ccco1)C(=S)N1CCCC1	none
Cc1cc(C)c2nc3sc(C(=O)N4CCOCC4)c(N)c3cc2c1	aSyn UTR inh 88 (no result: APP transl inh)
CCCC(=NCCc1c(C)[nH]c2ccccc12)C1=C(O)CC(c2ccccc2)CC1=O (configuration not stated)	APP transl inh 84.2, aSyn UTR inh 86.5
CC(C)CC(C(=O)OCC(=O)c1c(N)n(C)c(=O)n(C)c1=O)N1C(=O)c2ccccc2C1=O (configuration not stated)	none
CC(C)N1CCc2c(sc(N)c2C#N)C1	none (no result: APP transl inh, BaF3 tox, KLF5 inhibitor, IEC-6 cytotox, Ba/F3 V617F tox)
CCCCCCCCOC(=O)C[N+](C)(C)C/C=C(/C)Cl	BaF3 tox 53, Ba/F3 V617F tox 32
O=C(NNC(=O)C1CC(c2cccs2)=NO1)Nc1ccc(Cl)cc1 (configuration not stated)	none (no result: APP transl inh, BaF3 tox, Ba/F3 V617F tox)
CCN=C1S/C(=C/c2ccc(-c3ccc(Cl)cc3C(=O)O)o2)C(=O)N1CC	none (no result: APP transl inh, BaF3 tox, Ba/F3 V617F tox)
COc1ccc2c(c1)NC(C)(C)C=C2C	none
O=C(CSc1ccc(Cl)cc1)Nc1ccccc1N1CCN(C(=O)c2ccccc2)CC1	BaF3 tox 68
O=C(COC(=O)c1cc(-c2ccccc2Cl)nc2ccccc12)Nc1ncc(C(F)(F)F)cc1Cl	APP transl inh 49
Cc1ccc(NC(=O)C2CCN(S(=O)(=O)c3ccc4c(c3)CC(C)N4C(=O)C3CCC3)CC2)nc1 (configuration not stated)	none (no result: APP transl inh, BaF3 tox, Ba/F3 V617F tox)
CN1CCN(C2Cc3ccccc3Sc3cc(C(F)(F)F)ccc32)CC1 (configuration not stated)	none (no result: APP transl inh, BaF3 tox, KLF5 inhibitor, IEC-6 cytotox, Ba/F3 V617F tox)
CCOC(=O)c1sc(N)c(C(=O)OC)c1C	BaF3 tox 90
CCN1C(=O)Nc2cccc3cccc1c23	none (no result: APP transl inh, BaF3 tox, KLF5 inhibitor, IEC-6 cytotox, Ba/F3 V617F tox)
O=C(/C=C/Nc1ccccc1Br)c1ccccn1	aSyn UTR inh 114.3
Cc1ccc(/C=C2\CCC3=C2OC(N)=C(C#N)C3c2ccc(C)cc2)cc1 (configuration not stated)	APP transl inh 47
CCCCCOc1ccc(C(=O)NCC2(c3ccccc3)CCOCC2)cc1	none
NS(=O)(=O)c1ccc(CCNc2ncnc3sccc23)cc1	BaF3 tox 43, Ba/F3 V617F tox 33
Cn1cnc([N+](=O)[O-])c1Oc1ccccc1	none
